This passage reports max response, negative = inhibition results from PubChem BioAssay AID652054 (National Center for Advancing Translational Sciences (NCATS), 2013).

Each structure is given as a SMILES string. Among all 360,000 compounds or so, about 9,100 (2.5%) were called active. Another 4% or so got no clear call; they are omitted. The sample as a whole holds a higher share of actives than the screen did. A number with no mark means an inactive call. Cut-off read from the data, not from the text of the source: active = max response below about -50%; inconclusive = no clear call, values can overlap the other calls; inactive = above that.
% is set by controls: 0 for no effect and ±100 for the full control effect.

Sequence of D(3) dopamine receptor (Homo sapiens) (P35462 whole entry, looked up): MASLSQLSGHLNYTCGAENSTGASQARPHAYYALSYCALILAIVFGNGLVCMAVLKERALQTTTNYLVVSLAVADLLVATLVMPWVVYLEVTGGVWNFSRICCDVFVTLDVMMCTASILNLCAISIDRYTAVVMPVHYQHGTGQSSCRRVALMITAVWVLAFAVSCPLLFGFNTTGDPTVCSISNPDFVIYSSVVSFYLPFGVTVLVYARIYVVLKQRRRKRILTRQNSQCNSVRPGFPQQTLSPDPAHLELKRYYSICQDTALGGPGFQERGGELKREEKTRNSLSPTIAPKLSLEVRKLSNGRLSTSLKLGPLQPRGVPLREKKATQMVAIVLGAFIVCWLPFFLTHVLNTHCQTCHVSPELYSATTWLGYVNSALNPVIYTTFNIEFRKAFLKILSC

This test has as its target D(3) dopamine receptor (Homo sapiens) (UniProt P35462). Description: qHTS of D3 Dopamine Receptor Antagonist: qHTS. The note with it: D3R cells, DiscoveRx beta-arrestin luminescence, antagonist mode; active compounds read low. Put shortly:
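Cells expressing the human receptor were seeded at 1500 cells/well, incubated overnight at 37 degrees C in 5% CO2, then exposed to library compounds with dopamine controls for 90 minutes at 37 degrees C before luminescent detection.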
(In general: In qHTS, concentration-response curves come from the screen itself.)
Take `Cc1ccc(C(=O)NC2CC(C)(C)NC(C)(C)C2)c(C)c1`: the max response, negative = inhibition is 39.4%.
The figure for `CC(=O)Nc1cc(-c2cccc(CO)c2)cn2c(-c3cccc(C(F)(F)F)c3)cnc12` is -52.6% (active); for `COCCCNC(=O)c1ccc(-c2c(C)noc2C)c2ccoc12` it is 0%; for `Cc1ccc(C(=O)N/C(=C/c2ccc(-c3cccc([N+](=O)[O-])c3)o2)C(=O)NCCCN(C)C)cc1` it is 10.3%.
Then `COC(=O)c1nc(NC(=O)c2ccccc2)n[nH]1`, with 24.5%; and `FC(F)(F)c1cccc(Cc2noc(CN3CCC(N4CCCCC4)CC3)n2)c1`, with 43.6%; and `O=C(NCC1CCCO1)c1ccc(S(=O)(=O)Nc2ccc(F)cc2)cc1` (configuration not stated), with -12.1%.
The figure for `CN1CCN(C2Cc3ccc(Cl)cc3Sc3ccc(F)cc32)CC1` (configuration not stated) is -88% (active); for `COc1ccc(NC(=O)CN(C)C(=O)c2cc(C3CC3)nn2-c2ccccc2)cc1` it is -0.552%; for `CCc1ccccc1NC(=O)[C@@H]1CCC(=O)N1C1OC(=O)c2c1ccc(OC)c2OC` (some centres not stated) it is -18.1%.
In the case of `O=C(CSc1nnc2scc(-c3ccc(F)cc3)n12)NCc1ccco1`, the max response, negative = inhibition was 5.75%.
The figure for `COc1ccccc1CNc1nc(Nc2ccccc2Cl)c2sccc2n1` is 51.2%.
Consider `CC1CN(C(=O)CCC(=O)NCCCN2CCC(Cc3ccccc3)CC2)c2cc(Cl)ccc2O1` (configuration not stated), for which the max response, negative = inhibition was -69.6% (active).
The figure for `COc1ccc2cc1Oc1ccc(cc1)C[C@H]1c3cc(c(OC)cc3CCN1C)Oc1c(O)c(OC)cc3c1[C@H](C2)N(C)CC3` is -18.7%; for `COC(=O)c1ccc2nc(-c3ccc(OC)c(OC)c3)c(Cc3ccccc3)n2c1` it is 1.12%.
Regarding `C[C@@H]1CN([C@@H](C)CO)C(=O)CCCn2cc(nn2)CO[C@H]1CN(C)S(=O)(=O)c1ccc(-n2cccn2)cc1`, the max response, negative = inhibition was -5.35%.
The figure for `Cn1cnnc1Sc1ccc(S(C)(=O)=O)cc1[N+](=O)[O-]` is -78.8% (active).
The figure for `COc1ccc(S(=O)(=O)NC(C)C)cc1C(=O)NC1CCCCC1` is 11.4%.
The figure for `NC(=O)NC(CC(=O)NNC(=O)c1ccccn1)c1ccc(Cl)cc1` (configuration not stated) is -12.6%; for `CCN(CC)CCn1c2c(c(SCC(=O)Nc3nc4ccccc4s3)nc1=O)CCCC2` it is -4.31%; for `CCOc1ccc2[nH]c(=S)sc2c1` it is -53% (active).
Turning to `COc1ccc(NC(=O)c2sc(=O)n(Cc3ccc(S(=O)(=O)N(C)C)cc3)c2C)cc1`, the max response, negative = inhibition was 14.5%.
The figure for `CCOc1ccc(CNC(=O)CCC(=O)N2CCSc3ccccc32)cc1` is 10.8%.
For `CN1/C(=C\C=C2\N=C(c3ccc(F)cc3)OC2=O)C(C)(C)c2ccccc21`, the max response, negative = inhibition is -63.7% (active).
The figure for `CCc1nc2c(OCCOc3ccccc3)cccn2c1N(C=O)Cc1ccc(OC)cc1` is 12.7%.
For `CC1(C(=O)NS(=O)(=O)c2ccccc2)CCN1C(=O)C1CCCCC1` (configuration not stated), the max response, negative = inhibition was -29.5%.
Then `CCc1cccc(C)c1NC(=O)COC(=O)Cc1ccsc1`, with -57.7% (active); and `COc1cc2c(cc1OC)CN(CC(=O)Nc1ccc(F)cc1)CC2`, with -16.8%.
The figure for `CCCCC(=O)N(c1ccc(OC)cc1)C1C=CS(=O)(=O)C1` (configuration not stated) is -109% (active); for `C=CCOc1cccc(C2C(C(=O)c3ccc(C)o3)=C(O)C(=O)N2CCN2CCOCC2)c1` (configuration not stated) it is 0.324%.
Consider `O=C(CCN1CCc2ccccc2C(O)(c2ccccc2)C1)c1ccc2c(c1)OCCO2` (configuration not stated), for which the max response, negative = inhibition was -73.7% (active).
With `CCOC(=O)[C@]12CCC=C1N(Cc1cccc3ccccc13)C(=O)[C@H](CC(=O)NCc1cccc(C(F)(F)F)c1)C2`, the max response, negative = inhibition was 7.1%.
Regarding `OC[C@@H]1CN(Cc2ccc3c(c2)OCO3)C[C@H](n2cnc3c(NCc4ccco4)ncnc32)O1`, the max response, negative = inhibition is -5.45%.
Then `CCCCC/C=C/C1=CC(=O)C[C@H](c2ccc(Cl)cc2)C1`, with 8.93%; and `COC(=O)c1ccc2c(c1)S(=O)(=O)NC2C` (configuration not stated), with 18.4%; and `CCC(=O)N1Cc2cc(C(=O)NCc3cccc(F)c3)nc(-c3cccc(C4=CCCC4)c3)c2[C@H]1CCO`, with -8.57%.
As to `O=C(CC[C@H]1O[C@@H](n2ccc(=O)[nH]c2=O)[C@H](O)[C@@H]1O)N[C@H](Cc1ccccc1)C(=O)NCc1ccco1`, the max response, negative = inhibition is 23.3%.
Then `CC(=O)c1nn(-c2ccccc2)c(=Nc2ccccc2)cc1C`, with 18.5%; and `O=C(CCCC(=O)N1CCN(c2cccc(Cl)c2)CC1)c1ccccc1`, with 11.7%.
Then `COc1cccc(-c2cnc3c(NC(C)=O)cc(-c4cc(F)ccc4OC)cn23)c1`, with -14.2%; and `COc1cccc(CN2CCC(C(=O)NC(c3ccc4c(c3)OCO4)c3ccccn3)CC2)c1` (configuration not stated), with -21.6%.
Then `CSc1ncnc2c1ncn2CCCNCC1CCCCC1`, with -105% (active); and `CC1(C(=O)NS(=O)(=O)c2ccc(Cl)cc2)CCN1C(=O)CC1CCCC1` (configuration not stated), with -16%.
Turning to `OC(c1ccc(F)cc1)c1ncc(-c2cccc(C(F)(F)F)c2)[nH]1` (configuration not stated), the max response, negative = inhibition was 4.48%.
The figure for `CCN(CC(=O)Nc1c(F)cccc1F)C(=O)c1ccc(Sc2nncn2C)c([N+](=O)[O-])c1` is 2.59%; for `O=S(=O)(Nc1ccccc1Cl)c1cccc2nsnc12` it is -8.87%; for `S=C(NN=C1CCN(Cc2ccccc2)CC1)NC1CCCCC1` it is -1.61%.
`C#CCN(C[C@@H]1[C@@H](OC(=O)NC2CC2)[C@@H](OC(=O)NC2CC2)Cn2c(=O)ccc(=O)n21)S(=O)(=O)c1ccc(C)cc1`: the max response, negative = inhibition was 13.1%.
In the case of `O=C1NC(O)CCN1C1CC(O)C(CO)O1` (configuration not stated), the max response, negative = inhibition is 11%.
The figure for `C#CCOCCOCCOCCNc1nc(N2CCN(C(=O)CCCCCCCCCCNC(=O)[C@H]([C@@H](C)CC)n3cc(CCCCN=C(N)N)nn3)CC2)nc(N2CCN(C(=O)CCCCCCCCCCNC(=O)[C@H](CO)n3cc(CCCSC)nn3)CC2)n1` is -60.9% (active); for `CC(=O)c1cccc(-c2cnc3c(NC=O)cc(-c4cccc(C(=O)N(C)C)c4)cn23)c1` it is 39.2%; for `O=C(NCCOc1ccccc1)N1[C@H]2CC[C@@H]1C=C(c1ccc(F)cc1OCc1ccccc1)C2` it is 56.5%.
In the case of `CCOC(=O)c1c(S(=O)(=O)Nc2cccc(Cl)c2)c(C)n(C)c1C`, the max response, negative = inhibition is -8.27%.
The figure for `CN(Cc1ccc(C(F)(F)F)cc1)C(=O)[C@H]1O[C@@H](n2cnc3c(N)ncnc32)[C@H](O)[C@@H]1O` is 14.2%; for `O=C(NC1=NCCS1)c1ccc(Cl)s1` it is -77% (active); for `COc1ccccc1CNC(=O)CCn1c(=O)sc2ccccc21` it is -166% (active).
`O=C1C=C(c2cccc(Cl)c2O)C[C@@H](c2ccc(F)cc2)C1`: the max response, negative = inhibition is -58.3% (active).
The figure for `O=C1NC[C@@H](CCCCN2CCN(CCc3ccc(O)cc3)C(=O)C2=O)N(CC2CCCCC2)C1=O` is 0%.
Then `CN(C)c1ccc(/C=N/Nc2cc(N3CCOCC3)nc(N3CCOCC3)n2)cc1`, with -13.4%; and `C=CCn1c2c(c3ccccc31)CCC2`, with -10.5%; and `O=C(N/N=C/c1ccoc1)c1ccc(Cl)cc1Cl`, with 9.92%.
For the compound `COCC(=O)N(C)C[C@H]1Oc2cc(Br)ccc2S(=O)(=O)N([C@H](C)CO)C[C@H]1C`, the max response, negative = inhibition is 15.2%.
Then `Cc1ccc(S(=O)(=O)N2CCOCC2)cc1NC(=O)c1ccncc1`, with -9.56%.
Then `C[C@@H](NC(=O)OC(C)(C)C)c1nnc(S(=O)(=O)Cc2ccccc2)o1`, with -110% (active); and `COc1cccc(CNc2nc3cc(-c4csc5ccccc45)sc3c(=O)n2C)c1`, with 6.45%.
The figure for `COc1ccc(NC(=O)C/C(C)=N/NC(=O)c2cnccn2)cc1Cl` is 3.87%.
As for `CCOC(=O)C(=CNc1cccc(C)n1)C(=O)OCC`, the max response, negative = inhibition is -3.11%.
`Cn1nnnc1SCC(=O)N1CCN(C(c2ccccc2)c2ccccc2)CC1`: the max response, negative = inhibition was 2.83%.
On to `Cc1cc(-n2nc(C)cc2C)n2ncc(-c3ccccc3)c2n1`, for which the max response, negative = inhibition was 17.7%.
Then `COc1ccc(C(CNC(=O)c2cccc(NS(=O)(=O)c3ccc(C)c(F)c3)c2)N2CCCC2)cc1` (configuration not stated), with -55.7% (active); and `CCc1cccc(OC2OC(CO)C(O)C(O)C2NC(C)=O)c1` (configuration not stated), with -21.8%.
The figure for `CN(C)C(=O)c1cccn(Cc2cccc(C(F)(F)F)c2)c1=O` is 22.1%; for `Cc1ccc(CC2(C)C(=O)Nc3ccc(OC(F)(F)F)cc32)cc1` (configuration not stated) it is 0.0703%.
The figure for `Cc1cn([C@H]2C[C@H](O)[C@@H](CNC(=O)[C@H](N)Cc3cccnc3)O2)c(=O)[nH]c1=O` is 22.6%; for `FC(F)(F)Oc1ccccc1C(c1nnnn1C1CCCCC1)N1CCN(C/C=C/c2ccccc2)CC1` (configuration not stated) it is -77.9% (active).
Regarding `CC(=O)Nc1cccc(OCC(=O)/C=C2\N(C)c3ccccc3C2(C)C)c1`, the max response, negative = inhibition is 12.1%.
Consider `CCn1c(=O)cc(OCC(=O)NCCCN2CCN(c3cccc(Cl)c3)CC2)c2ccccc21`, for which the max response, negative = inhibition is -69.4% (active).
Then `Cc1ccc(S(=O)(=O)N2CC3C(=O)C[C@@H](c4ccccc4Cl)N(S(=O)(=O)c4ccc(C)cc4)C3CC2c2ccccc2)cc1` (some centres not stated), with 9.92%; and `Cc1ccc(S(=O)(=O)N(C)C)cc1NC(=O)/C=C/c1cccs1`, with -18.2%.
`O=C(O)C1=C(C(=O)O)C2CCC1C2`: the max response, negative = inhibition is -3.55%.
With `CC[C@]12c3[nH]c4ccc(Cl)cc4c3CCN1C(=O)[C@@H](CC(=O)NCCN1CCOCC1)C[C@@H]2C(=O)N1CCN(C(=O)C2CC2)CC1`, the max response, negative = inhibition was 6.27%.
Then `C[C@@H]1CN([C@@H](C)CO)C(=O)CCCn2nncc2CO[C@H]1CN(C)C(=O)Nc1ccc(C(F)(F)F)cc1`, with -16.1%.
The figure for `Cc1cccc(N(C(=O)Cn2nnc(-c3ccc(C)o3)n2)C(C(=O)NC2CCCC2)c2ccncc2)c1` (configuration not stated) is 12.8%; for `NC(=O)C1(Nc2ccccc2Cl)CCCC1` it is -22%.
Turning to `Cc1cccn2c(=O)c3cc(C(=O)NC4CCCCC4)sc3nc12`, the max response, negative = inhibition is -12.3%.
The figure for `O=C(NCC(F)(F)F)c1ccc(S(=O)(=O)NCCc2ccc3c(c2)OCCO3)cc1` is 18.6%; for `Cc1cc(C=O)c(C)n1-c1ccc(NC2CCCCC2)c([N+](=O)[O-])c1` it is -55.1% (active).
